Results published in PubChem BioAssay (EPA / NIEHS).
Active and inactive are the calls of the source. Rule for the calls: active = hit-call score of the fitted dose curve at least 0.9, where 1 is the maximum; inactive = score below 0.9.

Columns and labels:
Conditions in all cases: mRNA level, 48 h; actives raise or lower the signal
[1] = read-out: Hypoxia-inducible factor 1-alpha (Homo sapiens) (UniProt Q16665); experiment: LTEA_HepaRG_HIF1A: Life Technologies and Expression Analysis (LTEA) Assay for Hypoxia-inducible factor 1 (HIF1A) Trancription factor using HepaRG (AID 2283503)
How it was run: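 HepaRG, 48 h exposure, 8-pt half-log series from 100 uM, 0.5% DMSO vehicle, duplicates. Readout: HIF1A transcript by qRT-PCR (Fluidigm array), housekeeping-normalised. Bidirectional curve fit vs DMSO baseline.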

[2] = read-out: 3-Hydroxy-3-Methylglutaryl-CoA Synthase 2 (HMGCS2), HMGCS2 (gene 3158); experiment: LTEA_HepaRG_HMGCS2: Life Technologies and Expression Analysis (LTEA) Assay for 3-Hydroxy-3-Methylglutaryl-CoA Synthase 2 (HMGCS2) using HepaRG (AID 2283504)
How it was run: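 HepaRG, plated 48 h then switched to serum-free induction media; cmpd 8-pt, max 100 uM, 1/2-log, 0.5% DMSO, n=2, 48 h. HMGCS2 mRNA by Fluidigm TaqMan qRT-PCR, ACTB/GAPDH/POLR2A norm; bidirectional fit vs DMSO.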

HGF (gene 3082) = experiment: LTEA_HepaRG_HGF: Life Technologies and Expression Analysis (LTEA) Assay for Hepatocyte Growth Facto (HGF) using HepaRG (AID 2283505)
How it was run: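 Read-out is HGF transcript level by qRT-PCR, normalized to three housekeeping genes, fitted bidirectionally against 0.5% DMSO vehicle. Human HepaRG cells received test chemicals for 48 h at up to 100 uM.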

[3] = read-out: Insulin Like Growth Factor 1 (IGF1), IGF1 (gene 3479); experiment: LTEA_HepaRG_IGF1: Life Technologies and Expression Analysis (LTEA) Assay for Insulin Like Growth Factor 1 (IGF1) using HepaRG (AID 2283506)
How it was run: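 Using human HepaRG liver cells, IGF1 transcript induction or suppression is measured 48 h after dosing across eight concentrations capped at 100 uM. Values derive from bidirectional concentration-response fitting with DMSO as baseline.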

[4] = read-out: Intercellular Adhesion Molecule 1 (ICAM1), ICAM1 (gene 3383); experiment: LTEA_HepaRG_ICAM1: Life Technologies and Expression Analysis (LTEA) Assay for Intercellular Adhesion Molecule 1 (ICAM1) using HepaRG (AID 2283507)
How it was run: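 Readout is qRT-PCR mRNA level, normalized to three housekeeping genes and fitted bidirectionally against 0.5% DMSO vehicle. Human HepaRG cultures received compound for 48 h, top concentration 100 uM with half-log dilutions.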

[5] = read-out: Insulin-like growth factor-binding protein 1 (IGFBP1), IGFBP1 (gene 3484); experiment: LTEA_HepaRG_IGFBP1: Life Technologies and Expression Analysis (LTEA) Assay for Insulin-like growth factor-binding protein 1 (IGFBP1) using HepaRG (AID 2283508)
How it was run: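 Thawed HepaRG cells are plated for 48 h, switched to serum-free induction medium, then dosed in duplicate for another 48 h (100 uM top, half-log steps). Lysates in RLT go to qRT-PCR, and gain or loss of signal is fitted relative to vehicle.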

[6] = read-out: Interleukin 6 (IL6), IL6 (gene 3569); experiment: LTEA_HepaRG_IL6: Life Technologies and Expression Analysis (LTEA) Assay for Interleukin 6 (IL6) using HepaRG (AID 2283509)
How it was run: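 Differentiated human HepaRG cells, plated 48 h then switched to serum-free induction medium, were exposed in duplicate for 48 h to eight half-log concentrations up to 100 uM in 0.5% DMSO. IL6 mRNA measured by qRT-PCR, normalized to ACTB/GAPDH/POLR2A.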

[7] = read-out: Interleukin 6 Receptor (IL6R), IL6R (gene 3570); experiment: LTEA_HepaRG_IL6R: Life Technologies and Expression Analysis (LTEA) Assay for Interleukin 6 Receptor (IL6R) using HepaRG (AID 2283510);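 for AC50: TaqMan qRT-PCR signal normalized to ACTB GAPDH and POLR2A housekeeping genes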
How it was run: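 Concentration-response in human liver HepaRG cells: eight concentrations from 100 uM downward by half-logs, 48 h exposure, 0.5% DMSO vehicle. IL6R mRNA change measured by qRT-PCR and fitted in both directions relative to vehicle.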

[8] = read-out: Potassium channel subfamily K member 1 (KCNK1), KCNK1 (gene 3775); experiment: LTEA_HepaRG_KCNK1: Life Technologies and Expression Analysis (LTEA) Assay for Potassium channel subfamily K member 1 (KCNK1) using HepaRG (AID 2283511)
How it was run: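 Differentiated human HepaRG cells in serum-free induction medium were exposed in duplicate for 48 h to 8 half-log concentrations up to 100 uM in 0.5% DMSO. KCNK1 mRNA was measured by TaqMan qRT-PCR, normalized to ACTB, GAPDH and POLR2A, and fitted bidirectionally versus DMSO.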

[9] = read-out: Keratin 19 (KRT19), KRT19 (gene 3880); experiment: LTEA_HepaRG_KRT19: Life Technologies and Expression Analysis (LTEA) Assay for Keratin 19 (KRT19) using HepaRG (AID 2283512)
How it was run: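 KRT19 transcript levels, measured by Fluidigm qRT-PCR against three housekeeping genes, are fitted for gain or loss of signal relative to DMSO. Human HepaRG cells receive test chemicals (top 100 uM, half-log steps, 0.5% DMSO) for 48 hours.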

[10] = read-out: JUN Transcription Factor, JUN (gene 3725); experiment: LTEA_HepaRG_JUN: Life Technologies and Expression Analysis (LTEA) Assay for JUN Transcription Factor using HepaRG (AID 2283513)
How it was run: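 Human HepaRG liver cells receive test chemicals in 0.5% DMSO for 48 h across an eight-point range topping at 100 uM. Expression changes in JUN are scored in both directions against the DMSO vehicle.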

[11] = read-out: Lipase C (LIPC), LIPC (gene 3990); experiment: LTEA_HepaRG_LIPC: Life Technologies and Expression Analysis (LTEA) Assay for Lipase C (LIPC) using HepaRG (AID 2283514)
How it was run: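 Differentiated human HepaRG cells in serum-free induction medium were exposed in duplicate for 48 h to eight concentrations (top 100 uM, half-log steps, 0.5% DMSO). LIPC mRNA was quantified by TaqMan qRT-PCR, normalized to ACTB, GAPDH and POLR2A, with bidirectional fitting versus DMSO.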

[12] = read-out: Lipoprotein lipase (LPL), LPL (gene 4023); experiment: LTEA_HepaRG_LPL: Life Technologies and Expression Analysis (LTEA) Assay for Lipoprotein lipase (LPL) using HepaRG (AID 2283515)
How it was run: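 Differentiated human HepaRG cells in serum-free induction medium were exposed in duplicate for 48 h to eight half-log concentrations (top 100 uM) in 0.5% DMSO. LPL mRNA was quantified by TaqMan qRT-PCR, normalized to ACTB, GAPDH and POLR2A.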

[13] = read-out: MicroRNA 122 (MIR122), gene 406906; experiment: LTEA_HepaRG_MIR122: Life Technologies and Expression Analysis (LTEA) Assay for MicroRNA 122 (MIR122) using HepaRG (AID 2283516); note: the transcript read is the microRNA miR-122
How it was run: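 HepaRG, 48 h exposure, 8-pt half-log from 100 uM, 0.5% DMSO; TaqMan qRT-PCR; bidirectional fit vs DMSO.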

MYC, MYC (gene 4609) = experiment: LTEA_HepaRG_MYC: Life Technologies and Expression Analysis (LTEA) Assay for MYC using HepaRG (AID 2283518)
How it was run: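 HepaRG, ~100,000 cells/well, collagen I; 48 h plating; serum-free induction medium; 48 h dosing, duplicate, 100 uM top, half-log, 0.5% DMSO; total RNA → qRT-PCR MYC; gain/loss fit vs DMSO.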

[14] = read-out: matrix metalloproteinase-3 (MMP3), MMP3 (gene 4314); experiment: LTEA_HepaRG_MMP3: Life Technologies and Expression Analysis (LTEA) Assay for matrix metalloproteinase-3 (MMP3) using HepaRG (AID 2283519)
How it was run: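 Differentiated human HepaRG cells, plated 48 h on collagen I, were exposed in duplicate for 48 h in serum-free induction medium to eight half-log concentrations up to 100 uM in 0.5% DMSO. MMP3 mRNA was quantified by TaqMan qRT-PCR, normalised to ACTB, GAPDH and POLR2A.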

[15] = read-out: Paternally Expressed 10 (PEG10), PEG10 (gene 23089); experiment: LTEA_HepaRG_PEG10: Life Technologies and Expression Analysis (LTEA) Assay for Paternally Expressed 10 (PEG10) using HepaRG (AID 2283520);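 for AC50: PEG10 transcript by qRT-PCR normalised to ACTB GAPDH and POLR2A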
How it was run: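 Chemicals tested on HepaRG cells for 48 h, highest concentration 100 uM. PEG10 expression assessed by qRT-PCR relative to DMSO control.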

[16] = read-out: Protein phosphatase 2A (PPP2R4), PTPA (gene 5524); experiment: LTEA_HepaRG_PPP2R4: Life Technologies and Expression Analysis (LTEA) Assay for Protein phosphatase 2A (PPP2R4) using HepaRG (AID 2283522)
How it was run: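 Gene-expression endpoint in HepaRG hepatic cells: 48 h treatment across eight half-log concentrations up to 100 uM in 0.5% DMSO. PPP2R4 mRNA by qRT-PCR, normalized to three endogenous control genes.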

[17] = read-out: Nuclear factor NF-kappa-B p105 subunit (Homo sapiens) (UniProt P19838); experiment: LTEA_HepaRG_NFKB1: Life Technologies and Expression Analysis (LTEA) Assay for Nuclear Factor Kappa B Subunit 1 (NFKB1) using HepaRG (AID 2283521);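 note: TaqMan qRT-PCR transcript normalised to ACTB GAPDH and POLR2A housekeeping genes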
How it was run: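 Differentiated human HepaRG cells were exposed for 48 h in serum-free induction medium to eight concentrations (top 100 uM, half-log steps, 0.5% DMSO), in duplicate. NFKB1 mRNA was measured by TaqMan qRT-PCR, normalized to ACTB/GAPDH/POLR2A, and fitted bidirectionally against DMSO.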

[18] = read-out: matrix metalloproteinase-10 (MMP10), MMP10 (gene 4319); experiment: LTEA_HepaRG_MMP10: Life Technologies and Expression Analysis (LTEA) Assay for matrix metalloproteinase-10 (MMP10) using HepaRG (AID 2283517)
How it was run: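 HepaRG, collagen I, ~100,000 cells/well; serum-free induction medium; 48 h exposure, duplicate, 8-pt half-log to 100 uM, 0.5% DMSO. Readout: TaqMan qRT-PCR, normalized to ACTB/GAPDH/POLR2A; bidirectional fit vs DMSO.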

Measured: AC50

Nuclear factor NF-kappa-B p105 subunit (Homo sapiens), sequence (P19838 whole entry, looked up): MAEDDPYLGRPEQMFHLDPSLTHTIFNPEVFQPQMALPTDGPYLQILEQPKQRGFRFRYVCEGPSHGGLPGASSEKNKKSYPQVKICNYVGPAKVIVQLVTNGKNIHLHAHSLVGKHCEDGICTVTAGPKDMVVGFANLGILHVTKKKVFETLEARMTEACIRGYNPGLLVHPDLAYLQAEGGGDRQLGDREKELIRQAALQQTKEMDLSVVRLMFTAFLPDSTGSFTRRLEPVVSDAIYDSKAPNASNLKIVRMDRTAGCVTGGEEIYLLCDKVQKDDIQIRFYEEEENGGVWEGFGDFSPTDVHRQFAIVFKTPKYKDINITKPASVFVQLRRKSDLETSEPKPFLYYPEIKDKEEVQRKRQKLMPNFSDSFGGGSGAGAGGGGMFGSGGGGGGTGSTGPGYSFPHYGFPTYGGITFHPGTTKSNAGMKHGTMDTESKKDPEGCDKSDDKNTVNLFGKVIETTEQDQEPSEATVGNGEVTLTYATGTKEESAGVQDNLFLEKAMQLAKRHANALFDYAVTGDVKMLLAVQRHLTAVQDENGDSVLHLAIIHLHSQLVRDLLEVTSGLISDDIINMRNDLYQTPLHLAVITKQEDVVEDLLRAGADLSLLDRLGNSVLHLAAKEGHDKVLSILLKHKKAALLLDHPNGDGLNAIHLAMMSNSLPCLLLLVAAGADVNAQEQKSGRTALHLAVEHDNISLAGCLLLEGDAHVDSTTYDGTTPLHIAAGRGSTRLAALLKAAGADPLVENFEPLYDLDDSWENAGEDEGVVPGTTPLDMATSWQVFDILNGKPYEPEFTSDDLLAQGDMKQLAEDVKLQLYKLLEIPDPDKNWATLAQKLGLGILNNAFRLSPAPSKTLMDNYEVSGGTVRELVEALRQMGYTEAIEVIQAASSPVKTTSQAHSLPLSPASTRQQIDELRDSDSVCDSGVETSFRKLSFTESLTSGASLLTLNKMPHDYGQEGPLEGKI
Hypoxia-inducible factor 1-alpha (Homo sapiens), sequence (Q16665 whole entry, looked up): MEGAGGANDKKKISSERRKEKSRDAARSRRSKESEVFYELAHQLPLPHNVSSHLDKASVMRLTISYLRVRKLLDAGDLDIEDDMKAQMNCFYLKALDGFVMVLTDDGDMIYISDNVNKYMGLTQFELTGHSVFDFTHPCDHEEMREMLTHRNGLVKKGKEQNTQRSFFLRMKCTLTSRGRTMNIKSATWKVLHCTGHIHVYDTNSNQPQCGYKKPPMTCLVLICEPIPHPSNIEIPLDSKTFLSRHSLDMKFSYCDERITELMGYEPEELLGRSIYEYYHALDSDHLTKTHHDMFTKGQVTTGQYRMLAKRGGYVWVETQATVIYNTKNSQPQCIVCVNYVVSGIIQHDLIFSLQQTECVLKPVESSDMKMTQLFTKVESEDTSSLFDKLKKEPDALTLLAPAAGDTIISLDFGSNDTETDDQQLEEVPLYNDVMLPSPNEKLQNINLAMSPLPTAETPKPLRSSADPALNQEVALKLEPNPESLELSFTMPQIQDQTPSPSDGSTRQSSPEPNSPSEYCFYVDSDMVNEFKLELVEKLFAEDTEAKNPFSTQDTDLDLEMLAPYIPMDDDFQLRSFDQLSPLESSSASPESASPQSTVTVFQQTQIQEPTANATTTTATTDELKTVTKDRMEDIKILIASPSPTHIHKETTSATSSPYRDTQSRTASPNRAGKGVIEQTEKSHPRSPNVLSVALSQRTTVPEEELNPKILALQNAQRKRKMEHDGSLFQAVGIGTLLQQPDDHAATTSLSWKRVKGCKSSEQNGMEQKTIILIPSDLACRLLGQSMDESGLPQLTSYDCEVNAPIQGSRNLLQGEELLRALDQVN

CSc1nc(NC(C)C)nc(NC(C)C)n1
active: [2] 50 µM | [3] 20.7 µM | [13] 50 µM | [15] 22.5 µM
inactive: [1] | HGF (gene 3082) | [4] | [5] | [6] | [7] | [8] | [9] | [10] | [11] | [12] | MYC, MYC (gene 4609) | [14] | [16]

CCc1cccc(C)c1N(C(=O)CCl)C(C)COC (stereo not drawn)
active: [3] 50 µM
inactive: [1] | [2] | HGF (gene 3082) | [4] | [5] | [6] | [7] | [8] | [9] | [10] | [11] | [12] | [13] | [14] | [17] | [16]

CC(Oc1cccc(Cl)c1)C(=O)O (stereo not drawn)
inactive: [1] | [2] | HGF (gene 3082) | [4] | [5] | [6] | [7] | [8] | [9] | [10] | [11] | [12] | [13] | [18] | MYC, MYC (gene 4609) | [14] | [16]

CCOP(=S)(OCC)Oc1ccc([N+](=O)[O-])cc1
active: [7] 1.48 µM
inactive: [1] | [2] | HGF (gene 3082) | [3] | [4] | [6] | [9] | [10] | [11] | [13] | MYC, MYC (gene 4609) | [14] | [17] | [16]

CN1COCN(Cc2cnc(Cl)s2)C1=N[N+](=O)[O-]
inactive: [1] | [2] | HGF (gene 3082) | [3] | [4] | [6] | [7] | [8] | [9] | [10] | [11] | [12] | [13] | MYC, MYC (gene 4609) | [14] | [15] | [17] | [16]

CCOP(=O)(SC(C)CC)N1CCSC1=O (stereo not drawn)
inactive: [1] | [4] | [6] | [7] | [8] | [9] | [10] | [12] | [13] | MYC, MYC (gene 4609) | [14] | [16]
active: [2] 21.3 µM | [3] 21 µM | [11] 25.6 µM | [15] 26.2 µM

COP(=O)(OC)SCn1c(=O)oc2cc(Cl)cnc21
active: HGF (gene 3082) 65.9 µM | [11] 79.1 µM
inactive: [1] | [2] | [3] | [4] | [6] | [7] | [8] | [9] | [10] | [12] | [13] | MYC, MYC (gene 4609) | [14] | [17] | [16]
